# ChEMBL document CHEMBL2218924, “A broad activity screen in support of a chemogenomic map for kinase signalling research and drug discovery” (Biochem J, 2013)
# How the values were obtained:
# [1] = biological target: T1, Mitogen-activated protein kinase kinase kinase 7 (Homo sapiens) (UniProt O43318); details: at 1 µM
# T1 sequence (whole entry): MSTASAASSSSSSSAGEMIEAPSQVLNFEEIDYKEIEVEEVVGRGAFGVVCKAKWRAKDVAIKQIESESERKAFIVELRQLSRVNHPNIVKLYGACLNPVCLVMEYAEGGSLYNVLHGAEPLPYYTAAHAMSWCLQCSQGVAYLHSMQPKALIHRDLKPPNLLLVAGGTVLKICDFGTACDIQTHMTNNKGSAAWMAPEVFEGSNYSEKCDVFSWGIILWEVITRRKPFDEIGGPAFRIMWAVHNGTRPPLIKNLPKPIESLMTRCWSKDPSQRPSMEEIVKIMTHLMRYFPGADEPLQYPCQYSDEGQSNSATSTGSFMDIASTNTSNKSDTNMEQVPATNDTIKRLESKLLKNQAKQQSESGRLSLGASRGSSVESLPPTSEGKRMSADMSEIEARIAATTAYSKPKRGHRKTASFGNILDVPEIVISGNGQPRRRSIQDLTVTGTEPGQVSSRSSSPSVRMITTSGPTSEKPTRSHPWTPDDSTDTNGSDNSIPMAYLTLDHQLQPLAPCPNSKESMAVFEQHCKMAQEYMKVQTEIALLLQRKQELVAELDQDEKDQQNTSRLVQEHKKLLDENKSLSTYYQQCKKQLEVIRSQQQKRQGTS
# [2] = biological target: T1, Mitogen-activated protein kinase kinase kinase 7 (Homo sapiens); details: at 10 µM
# [3] = biological target: T2, Serine/threonine-protein kinase TAO1 (Homo sapiens) (UniProt Q7L7X3); details: at 1 µM
# T2 sequence (whole entry): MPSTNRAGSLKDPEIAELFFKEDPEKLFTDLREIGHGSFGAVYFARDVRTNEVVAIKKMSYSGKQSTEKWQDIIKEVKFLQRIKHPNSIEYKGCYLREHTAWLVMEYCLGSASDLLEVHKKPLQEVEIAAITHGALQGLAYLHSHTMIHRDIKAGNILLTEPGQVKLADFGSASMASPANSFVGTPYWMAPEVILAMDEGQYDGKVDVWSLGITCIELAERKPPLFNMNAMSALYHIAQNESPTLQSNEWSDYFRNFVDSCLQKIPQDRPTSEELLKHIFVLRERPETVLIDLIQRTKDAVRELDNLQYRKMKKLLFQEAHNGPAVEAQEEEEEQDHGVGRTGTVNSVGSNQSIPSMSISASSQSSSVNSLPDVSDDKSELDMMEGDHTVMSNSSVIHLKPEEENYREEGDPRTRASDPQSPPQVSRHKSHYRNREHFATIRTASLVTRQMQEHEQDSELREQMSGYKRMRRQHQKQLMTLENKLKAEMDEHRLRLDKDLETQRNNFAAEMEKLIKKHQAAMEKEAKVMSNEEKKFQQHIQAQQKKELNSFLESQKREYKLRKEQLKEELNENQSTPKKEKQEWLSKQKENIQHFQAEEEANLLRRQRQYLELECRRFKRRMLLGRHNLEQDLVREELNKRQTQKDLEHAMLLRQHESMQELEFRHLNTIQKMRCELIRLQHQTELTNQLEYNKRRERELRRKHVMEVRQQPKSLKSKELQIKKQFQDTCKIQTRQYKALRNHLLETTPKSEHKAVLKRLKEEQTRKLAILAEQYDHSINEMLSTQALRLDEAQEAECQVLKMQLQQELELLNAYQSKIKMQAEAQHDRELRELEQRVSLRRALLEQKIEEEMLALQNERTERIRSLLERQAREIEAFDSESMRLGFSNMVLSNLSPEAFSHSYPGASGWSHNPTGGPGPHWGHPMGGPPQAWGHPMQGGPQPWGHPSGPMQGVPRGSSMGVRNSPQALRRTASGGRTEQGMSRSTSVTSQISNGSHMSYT
# [4] = biological target: T2, Serine/threonine-protein kinase TAO1 (Homo sapiens); details: at 10 µM
# [5] = biological target: T3, Serine/threonine-protein kinase TAO2 (Homo sapiens) (UniProt Q9UL54); details: at 1 µM
# T3 sequence (whole entry): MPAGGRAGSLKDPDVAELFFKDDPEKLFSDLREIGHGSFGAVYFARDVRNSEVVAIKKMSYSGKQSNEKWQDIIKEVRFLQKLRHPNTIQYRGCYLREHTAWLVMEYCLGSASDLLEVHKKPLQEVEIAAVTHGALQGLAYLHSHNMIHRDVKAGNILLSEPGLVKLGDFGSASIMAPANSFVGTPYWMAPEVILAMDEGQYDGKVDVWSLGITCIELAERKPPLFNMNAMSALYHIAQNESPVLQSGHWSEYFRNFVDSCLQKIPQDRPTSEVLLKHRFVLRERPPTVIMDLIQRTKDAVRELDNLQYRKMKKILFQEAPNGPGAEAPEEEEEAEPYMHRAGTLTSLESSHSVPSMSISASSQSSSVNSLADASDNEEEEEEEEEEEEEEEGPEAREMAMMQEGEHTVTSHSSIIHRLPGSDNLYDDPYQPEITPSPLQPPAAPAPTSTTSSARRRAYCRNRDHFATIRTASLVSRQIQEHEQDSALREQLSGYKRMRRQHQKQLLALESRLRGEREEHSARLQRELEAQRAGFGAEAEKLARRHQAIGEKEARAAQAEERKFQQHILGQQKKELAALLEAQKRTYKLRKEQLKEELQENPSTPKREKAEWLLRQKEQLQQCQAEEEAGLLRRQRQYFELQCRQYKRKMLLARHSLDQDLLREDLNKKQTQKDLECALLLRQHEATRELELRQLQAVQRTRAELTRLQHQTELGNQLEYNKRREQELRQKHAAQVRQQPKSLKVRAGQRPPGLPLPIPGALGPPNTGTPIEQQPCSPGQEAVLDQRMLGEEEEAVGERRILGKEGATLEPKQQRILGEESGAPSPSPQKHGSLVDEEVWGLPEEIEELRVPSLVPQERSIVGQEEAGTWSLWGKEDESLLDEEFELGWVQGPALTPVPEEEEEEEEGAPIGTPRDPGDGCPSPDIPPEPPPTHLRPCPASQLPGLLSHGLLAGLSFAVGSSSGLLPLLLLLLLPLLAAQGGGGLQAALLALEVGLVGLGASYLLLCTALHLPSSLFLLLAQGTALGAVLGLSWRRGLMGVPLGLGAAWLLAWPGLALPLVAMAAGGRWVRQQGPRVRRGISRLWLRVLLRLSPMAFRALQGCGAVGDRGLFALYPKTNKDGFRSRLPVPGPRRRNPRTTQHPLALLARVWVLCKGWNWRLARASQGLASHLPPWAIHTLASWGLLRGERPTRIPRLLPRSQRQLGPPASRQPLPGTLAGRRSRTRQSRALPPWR
# [6] = biological target: T3, Serine/threonine-protein kinase TAO2 (Homo sapiens); details: at 10 µM
# [7] = biological target: T4, Serine/threonine-protein kinase TAO3 (Homo sapiens) (UniProt Q9H2K8); details: at 1 µM
# T4 sequence (whole entry): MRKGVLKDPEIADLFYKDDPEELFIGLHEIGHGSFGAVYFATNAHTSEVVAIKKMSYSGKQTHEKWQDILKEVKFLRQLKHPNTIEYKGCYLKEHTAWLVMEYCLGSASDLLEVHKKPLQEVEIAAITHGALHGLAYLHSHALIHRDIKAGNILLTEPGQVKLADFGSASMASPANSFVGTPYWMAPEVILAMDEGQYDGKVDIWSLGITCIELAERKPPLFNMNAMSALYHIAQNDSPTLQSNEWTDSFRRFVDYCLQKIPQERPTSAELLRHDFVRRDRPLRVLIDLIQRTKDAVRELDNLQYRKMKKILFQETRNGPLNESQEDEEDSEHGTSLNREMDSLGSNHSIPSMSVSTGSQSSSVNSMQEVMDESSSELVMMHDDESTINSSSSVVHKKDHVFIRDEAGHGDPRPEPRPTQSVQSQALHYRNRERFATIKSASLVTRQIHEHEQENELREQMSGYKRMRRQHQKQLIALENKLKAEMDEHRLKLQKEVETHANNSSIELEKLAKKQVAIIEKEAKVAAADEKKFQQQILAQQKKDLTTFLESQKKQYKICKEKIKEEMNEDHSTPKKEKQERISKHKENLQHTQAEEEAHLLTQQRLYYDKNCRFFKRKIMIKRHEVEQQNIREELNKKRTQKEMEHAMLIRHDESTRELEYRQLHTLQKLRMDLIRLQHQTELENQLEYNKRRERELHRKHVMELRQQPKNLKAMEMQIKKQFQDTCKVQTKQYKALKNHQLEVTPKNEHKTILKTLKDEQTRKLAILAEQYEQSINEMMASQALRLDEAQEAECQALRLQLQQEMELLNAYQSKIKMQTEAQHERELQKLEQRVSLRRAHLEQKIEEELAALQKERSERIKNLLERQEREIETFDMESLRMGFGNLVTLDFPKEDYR
# [8] = biological target: T4, Serine/threonine-protein kinase TAO3 (Homo sapiens); details: at 10 µM
# [9] = biological target: T5, Serine/threonine-protein kinase TBK1 (Homo sapiens) (UniProt Q9UHD2); details: at 1 µM
# T5 sequence (whole entry): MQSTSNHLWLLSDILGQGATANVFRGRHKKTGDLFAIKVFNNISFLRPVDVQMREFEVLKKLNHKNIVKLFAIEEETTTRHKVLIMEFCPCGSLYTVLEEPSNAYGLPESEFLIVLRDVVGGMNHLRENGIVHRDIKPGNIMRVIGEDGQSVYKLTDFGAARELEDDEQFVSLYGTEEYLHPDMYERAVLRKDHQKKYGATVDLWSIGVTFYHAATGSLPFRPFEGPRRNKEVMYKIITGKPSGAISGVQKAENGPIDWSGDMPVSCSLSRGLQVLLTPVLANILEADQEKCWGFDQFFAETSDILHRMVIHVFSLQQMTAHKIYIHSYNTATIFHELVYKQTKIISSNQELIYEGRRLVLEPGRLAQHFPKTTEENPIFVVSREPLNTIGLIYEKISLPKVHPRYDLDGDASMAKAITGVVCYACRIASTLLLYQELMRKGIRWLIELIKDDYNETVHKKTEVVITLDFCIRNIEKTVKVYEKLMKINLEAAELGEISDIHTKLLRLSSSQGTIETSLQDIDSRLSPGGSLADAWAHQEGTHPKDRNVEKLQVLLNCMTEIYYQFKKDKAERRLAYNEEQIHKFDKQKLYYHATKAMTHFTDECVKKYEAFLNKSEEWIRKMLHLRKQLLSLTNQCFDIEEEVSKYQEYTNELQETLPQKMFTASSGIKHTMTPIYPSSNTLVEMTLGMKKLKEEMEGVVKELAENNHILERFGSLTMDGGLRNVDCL
# [10] = biological target: Tyrosine-protein kinase SYK (Homo sapiens) (UniProt P43405); details: at 10 µM
Structure (SMILES),residual activity [1] [%],residual activity [2] [%],residual activity [3] [%],residual activity [4] [%],residual activity [5] [%],residual activity [6] [%],residual activity [7] [%],residual activity [8] [%],residual activity [9] [%],residual activity [10] [%]
c1ccc(-c2n[nH]cc2-c2ccnc3ccccc23)nc1,91,71,107,95,103,86,91,84,71,–
Cn1nc2c3c(cccc31)C(=O)c1ccccc1-2,87,46,94,88,–,95,91,90,67,100
Cc1cccc(-c2[nH]c(C(C)(C)C)nc2-c2ccc3c(c2)OCO3)n1,89,90,103,98,–,90,101,102,73,–
Cn1cnc2cc3c(Nc4cccc(Br)c4)ncnc3cc21,98,106,–,73,98,98,94,93,83,86
Nc1nc(Nc2ccc(S(N)(=O)=O)cc2)nn1C(=S)Nc1c(F)cccc1F,9,2,0,1,2,3,0,2,-1,3
Cc1nc2cc3nc(-c4cccs4)cnc3cc2n1C,96,100,111,100,113,98,98,95,105,93
Oc1ccc(Nc2nc(-c3ccc(Cl)cc3)cs2)cc1,112,98,106,85,118,89,99,95,114,114
CC(=O)O/N=C1\C(=C2\C(=O)Nc3cc(Br)ccc32)Nc2ccccc21,91,85,89,79,81,83,96,86,57,40
Oc1c2ccccc2c2c3c(cccc13)N=N2,41,19,69,25,101,69,69,27,35,–
Cn1cc(/C=C2\C(=O)Nc3ccc(S(N)(=O)=O)cc32)c2ccccc21,92,77,74,37,100,88,74,66,8,28
COc1cc2ncnc(Nc3ccc(NC(=O)c4ccccc4)cc3)c2cc1OC,107,96,–,94,98,83,102,84,96,88
CN(C)CCCn1cc(C2=C(c3c[nH]c4ccccc34)C(=O)NC2=O)c2ccccc21,103,64,–,53,101,49,88,27,80,57
O=C1c2ccccc2-[n+]2ccc3c([nH]c4ccccc43)c21,93,82,96,86,–,90,89,90,58,90
COc1cc2ncc(-c3ccccc3)nc2cc1OC,98,82,–,91,–,–,–,–,91,100
CCOc1cc2ncnc(Nc3cccc(Br)c3)c2cc1OCC,95,83,86,73,101,84,100,81,70,58
c1ccc2c(-c3ccncc3)c[nH]c2c1,85,85,100,66,–,85,98,72,65,92
N#CC(C#N)=C(N)/C(C#N)=C/c1ccc(O)cc1,–,89,–,81,–,87,99,85,82,74
